Key:
Assay in all cases: DAPPL (digital affinity profiling via proximity ligation, sequencing); 10 mM Tris-HCl pH 7.5, 50 mM NaCl, 1 mM DTT, 4% glycerol, room temperature, 30 min; GST-TFs on glutathione beads, 16-mer random dsDNA library, 0.1% formaldehyde crosslink after washing; high values mean tight binding
[1] = molecular target: T1, FEV (Homo sapiens, UniProt Q99581 1-238); settings: protein: recombinant; tags: N-terminal GST; dsDNA, one strand shown
T1 sequence: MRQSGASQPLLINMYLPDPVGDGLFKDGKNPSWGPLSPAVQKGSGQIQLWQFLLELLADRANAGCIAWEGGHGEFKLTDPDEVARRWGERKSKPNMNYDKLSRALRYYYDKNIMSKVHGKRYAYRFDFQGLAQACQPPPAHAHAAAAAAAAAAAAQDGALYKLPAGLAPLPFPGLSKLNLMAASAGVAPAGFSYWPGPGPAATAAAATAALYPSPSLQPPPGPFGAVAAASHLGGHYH
Outline: (§1)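 Pools of DNA-barcoded human transcription factors, expressed in yeast as GST fusions on glutathione beads and combined with a tag-only sample, were incubated with 200 nmole of a 16-mer random double-stranded DNA library. Incubation took 30 min at room temperature in Tris/NaCl/DTT/glycerol buffer and was followed by washing, 0.1% formaldehyde crosslinking, proximity ligation (BsaI/T4 ligase, 1 h, 37 °C), PCR amplification and sequencing on an Illumina NextSeq500. Binding signal is the ratio of a hexamer's read frequency for a factor to its frequency for the tag-only sample.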

[2] = molecular target: ETV5 (Homo sapiens, UniProt P41161 1-510); settings: protein: recombinant; tags: N-terminal GST; dsDNA, one strand shown
Outline: as §1

[3] = molecular target: HSF1 (Homo sapiens, UniProt Q00613 1-529); settings: protein: recombinant; tags: N-terminal GST; chain copies: 3; dsDNA, one strand shown
Outline: as §1

[4] = molecular target: T2, SPIC (Homo sapiens, UniProt Q8N5J4 1-248); settings: protein: recombinant; tags: N-terminal GST; dsDNA, one strand shown
T2 sequence: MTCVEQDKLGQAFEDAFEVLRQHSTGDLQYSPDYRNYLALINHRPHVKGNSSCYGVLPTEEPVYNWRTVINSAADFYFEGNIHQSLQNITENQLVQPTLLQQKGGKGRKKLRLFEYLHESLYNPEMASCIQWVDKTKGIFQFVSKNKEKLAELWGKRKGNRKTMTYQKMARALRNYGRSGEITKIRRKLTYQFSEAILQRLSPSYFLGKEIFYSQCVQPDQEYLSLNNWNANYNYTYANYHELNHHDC
Outline: as §1

[5] = molecular target: ELF4 (Homo sapiens, UniProt Q99607 1-663); settings: protein: recombinant; tags: N-terminal GST; dsDNA, one strand shown
Outline: as §1

[6] = molecular target: T3, ELK4 (Homo sapiens, UniProt P28324-2 1-405); settings: protein: recombinant; tags: N-terminal GST; dsDNA, one strand shown
T3 sequence: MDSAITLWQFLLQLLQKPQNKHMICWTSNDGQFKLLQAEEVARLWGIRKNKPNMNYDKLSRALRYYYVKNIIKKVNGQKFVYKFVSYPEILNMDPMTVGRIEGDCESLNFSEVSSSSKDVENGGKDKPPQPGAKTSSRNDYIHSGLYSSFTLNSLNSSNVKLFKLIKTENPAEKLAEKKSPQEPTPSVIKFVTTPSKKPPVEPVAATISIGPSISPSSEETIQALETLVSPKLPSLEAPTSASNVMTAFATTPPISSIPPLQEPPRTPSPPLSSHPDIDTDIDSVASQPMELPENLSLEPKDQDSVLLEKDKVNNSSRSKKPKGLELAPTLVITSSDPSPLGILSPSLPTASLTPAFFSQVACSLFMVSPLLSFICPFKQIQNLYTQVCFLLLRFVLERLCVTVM
Outline: as §1

[7] = molecular target: T4, ETV2 (Homo sapiens, UniProt O00321 1-342); settings: protein: recombinant; tags: N-terminal GST; dsDNA, one strand shown
T4 sequence: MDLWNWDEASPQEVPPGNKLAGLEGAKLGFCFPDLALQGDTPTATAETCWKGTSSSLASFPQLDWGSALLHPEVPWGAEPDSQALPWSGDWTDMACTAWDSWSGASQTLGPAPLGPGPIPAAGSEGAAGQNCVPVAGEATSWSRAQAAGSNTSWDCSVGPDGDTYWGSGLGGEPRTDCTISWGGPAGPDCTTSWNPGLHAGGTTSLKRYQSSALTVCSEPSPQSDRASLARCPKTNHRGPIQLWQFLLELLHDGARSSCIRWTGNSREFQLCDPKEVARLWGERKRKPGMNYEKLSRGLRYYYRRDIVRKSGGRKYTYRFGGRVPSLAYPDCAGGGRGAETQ
Outline: as §1

[8] = molecular target: T5, ELF3 (Homo sapiens, UniProt P78545 1-371); settings: protein: recombinant; tags: N-terminal GST; dsDNA, one strand shown
T5 sequence: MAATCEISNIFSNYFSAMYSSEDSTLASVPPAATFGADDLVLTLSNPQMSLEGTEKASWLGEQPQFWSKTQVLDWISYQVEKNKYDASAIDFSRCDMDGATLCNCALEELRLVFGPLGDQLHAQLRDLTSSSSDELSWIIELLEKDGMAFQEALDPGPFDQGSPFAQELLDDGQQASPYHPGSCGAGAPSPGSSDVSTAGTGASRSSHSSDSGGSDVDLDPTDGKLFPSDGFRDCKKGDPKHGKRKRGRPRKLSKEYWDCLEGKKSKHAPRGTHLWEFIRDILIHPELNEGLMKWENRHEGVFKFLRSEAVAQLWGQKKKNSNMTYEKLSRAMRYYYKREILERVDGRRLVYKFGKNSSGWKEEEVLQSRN
Outline: as §1

[9] = molecular target: CRX (Homo sapiens, UniProt O43186 1-299); settings: protein: recombinant; tags: N-terminal GST; dsDNA, one strand shown
Outline: as §1

[10] = molecular target: ETV1 (Homo sapiens, UniProt P50549 1-477); settings: protein: recombinant; tags: N-terminal GST; dsDNA, one strand shown
Outline: as §1

[11] = molecular target: T6, ERF (Homo sapiens, UniProt P50548 1-548); settings: protein: recombinant; tags: N-terminal GST; dsDNA, one strand shown
T6 sequence: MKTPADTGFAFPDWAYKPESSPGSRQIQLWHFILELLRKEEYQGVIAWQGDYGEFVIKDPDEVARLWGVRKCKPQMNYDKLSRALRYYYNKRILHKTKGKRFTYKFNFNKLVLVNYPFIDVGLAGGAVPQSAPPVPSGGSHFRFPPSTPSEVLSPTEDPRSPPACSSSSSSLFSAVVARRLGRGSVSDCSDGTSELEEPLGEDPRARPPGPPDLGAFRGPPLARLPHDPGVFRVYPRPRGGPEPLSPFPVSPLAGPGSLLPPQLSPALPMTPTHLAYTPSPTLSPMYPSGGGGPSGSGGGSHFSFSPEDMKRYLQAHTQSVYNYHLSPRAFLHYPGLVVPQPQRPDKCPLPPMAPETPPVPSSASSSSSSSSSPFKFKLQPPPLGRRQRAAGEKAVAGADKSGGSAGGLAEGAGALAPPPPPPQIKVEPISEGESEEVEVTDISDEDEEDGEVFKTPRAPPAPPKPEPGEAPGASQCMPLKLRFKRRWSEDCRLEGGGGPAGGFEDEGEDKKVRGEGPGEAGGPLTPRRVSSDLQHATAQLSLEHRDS
Outline: as §1

[12] = molecular target: T7, ETV3L (Homo sapiens, UniProt Q6ZN32 1-361); settings: protein: recombinant; tags: N-terminal GST; dsDNA, one strand shown
T7 sequence: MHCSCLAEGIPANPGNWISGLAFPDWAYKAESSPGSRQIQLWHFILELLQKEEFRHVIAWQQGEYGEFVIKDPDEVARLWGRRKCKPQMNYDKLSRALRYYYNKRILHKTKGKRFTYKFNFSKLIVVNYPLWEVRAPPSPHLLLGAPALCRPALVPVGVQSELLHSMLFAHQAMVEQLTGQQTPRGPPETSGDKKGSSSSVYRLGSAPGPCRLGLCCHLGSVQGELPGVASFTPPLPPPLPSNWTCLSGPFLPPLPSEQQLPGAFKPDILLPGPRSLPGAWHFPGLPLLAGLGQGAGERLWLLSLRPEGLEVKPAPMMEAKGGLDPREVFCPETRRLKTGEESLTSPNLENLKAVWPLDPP
Outline: as §1

[13] = molecular target: T8, ETS2 (Homo sapiens, UniProt P15036 1-469); settings: protein: recombinant; tags: N-terminal GST; dsDNA, one strand shown
T8 sequence: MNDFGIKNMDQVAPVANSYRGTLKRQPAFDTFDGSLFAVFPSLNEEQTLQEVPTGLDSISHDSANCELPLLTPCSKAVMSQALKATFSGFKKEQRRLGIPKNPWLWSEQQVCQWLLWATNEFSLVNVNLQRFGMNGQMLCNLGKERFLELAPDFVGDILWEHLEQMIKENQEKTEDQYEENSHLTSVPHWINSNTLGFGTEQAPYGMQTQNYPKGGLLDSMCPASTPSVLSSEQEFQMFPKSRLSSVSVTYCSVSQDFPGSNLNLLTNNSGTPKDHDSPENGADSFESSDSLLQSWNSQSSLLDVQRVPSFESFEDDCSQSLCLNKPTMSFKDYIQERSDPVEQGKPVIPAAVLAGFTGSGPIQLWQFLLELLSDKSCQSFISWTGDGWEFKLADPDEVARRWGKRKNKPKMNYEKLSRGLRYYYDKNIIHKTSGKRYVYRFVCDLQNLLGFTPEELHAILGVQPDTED
Outline: as §1

[14] = molecular target: T9, SPDEF (Homo sapiens, UniProt O95238 1-335); settings: protein: recombinant; tags: N-terminal GST; dsDNA, one strand shown
T9 sequence: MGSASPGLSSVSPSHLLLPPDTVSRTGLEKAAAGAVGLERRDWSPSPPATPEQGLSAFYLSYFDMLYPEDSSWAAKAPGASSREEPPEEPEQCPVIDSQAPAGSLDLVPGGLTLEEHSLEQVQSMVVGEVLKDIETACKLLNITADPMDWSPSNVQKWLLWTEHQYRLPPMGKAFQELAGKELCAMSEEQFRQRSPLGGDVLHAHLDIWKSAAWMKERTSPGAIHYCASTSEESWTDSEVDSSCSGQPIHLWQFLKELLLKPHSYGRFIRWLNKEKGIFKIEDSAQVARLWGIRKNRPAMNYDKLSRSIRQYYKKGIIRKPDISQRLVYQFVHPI
Outline: as §1

[15] = molecular target: T10, ETV7 (Homo sapiens, UniProt Q9Y603 1-341); settings: protein: recombinant; tags: N-terminal GST; dsDNA, one strand shown
T10 sequence: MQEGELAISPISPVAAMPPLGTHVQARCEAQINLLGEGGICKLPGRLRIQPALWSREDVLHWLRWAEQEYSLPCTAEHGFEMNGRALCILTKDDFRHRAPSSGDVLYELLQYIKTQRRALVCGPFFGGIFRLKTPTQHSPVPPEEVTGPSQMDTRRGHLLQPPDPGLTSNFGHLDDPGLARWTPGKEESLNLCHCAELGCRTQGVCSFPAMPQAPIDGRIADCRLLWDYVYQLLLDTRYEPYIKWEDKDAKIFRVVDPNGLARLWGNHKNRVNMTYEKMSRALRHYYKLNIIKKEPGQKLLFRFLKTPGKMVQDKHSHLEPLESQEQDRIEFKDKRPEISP
Outline: as §1

[16] = molecular target: T11, ELF5 (Homo sapiens, UniProt Q9UKW6-2 1-255); settings: protein: recombinant; tags: N-terminal GST; dsDNA, one strand shown
T11 sequence: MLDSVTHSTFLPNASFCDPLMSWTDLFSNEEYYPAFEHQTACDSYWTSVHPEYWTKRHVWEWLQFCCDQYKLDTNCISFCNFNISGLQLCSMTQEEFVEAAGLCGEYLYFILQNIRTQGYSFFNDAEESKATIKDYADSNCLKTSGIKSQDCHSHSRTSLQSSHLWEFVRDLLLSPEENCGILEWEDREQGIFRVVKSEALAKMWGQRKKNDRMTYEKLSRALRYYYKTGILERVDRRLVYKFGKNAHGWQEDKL
Outline: as §1

[17] = molecular target: T12, ETV3 (Homo sapiens, UniProt P41162-2 1-143); settings: protein: recombinant; tags: N-terminal GST; dsDNA, one strand shown
T12 sequence: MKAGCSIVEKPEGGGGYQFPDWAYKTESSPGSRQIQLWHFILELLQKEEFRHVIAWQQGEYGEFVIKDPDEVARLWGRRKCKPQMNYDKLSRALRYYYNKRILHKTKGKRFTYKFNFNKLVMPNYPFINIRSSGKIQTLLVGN
Outline: as §1

[18] = molecular target: ETV6 (Homo sapiens, UniProt P41212 1-452); settings: protein: recombinant; tags: N-terminal GST; dsDNA, one strand shown
Outline: as §1

Chain of ETV6 (P41212 whole entry): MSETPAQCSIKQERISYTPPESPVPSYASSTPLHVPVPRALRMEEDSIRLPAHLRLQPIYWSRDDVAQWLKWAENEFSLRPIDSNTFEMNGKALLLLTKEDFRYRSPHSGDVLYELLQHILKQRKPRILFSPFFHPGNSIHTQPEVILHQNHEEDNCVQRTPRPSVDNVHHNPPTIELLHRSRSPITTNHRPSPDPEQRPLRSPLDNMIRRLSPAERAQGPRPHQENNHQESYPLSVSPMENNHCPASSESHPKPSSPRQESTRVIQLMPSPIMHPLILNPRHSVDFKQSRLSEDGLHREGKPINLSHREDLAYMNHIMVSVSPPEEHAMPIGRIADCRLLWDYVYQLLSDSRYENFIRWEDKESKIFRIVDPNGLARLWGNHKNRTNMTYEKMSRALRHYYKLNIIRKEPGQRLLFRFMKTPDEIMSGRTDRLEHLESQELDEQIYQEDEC
Chain of ETV5 (P41161 whole entry): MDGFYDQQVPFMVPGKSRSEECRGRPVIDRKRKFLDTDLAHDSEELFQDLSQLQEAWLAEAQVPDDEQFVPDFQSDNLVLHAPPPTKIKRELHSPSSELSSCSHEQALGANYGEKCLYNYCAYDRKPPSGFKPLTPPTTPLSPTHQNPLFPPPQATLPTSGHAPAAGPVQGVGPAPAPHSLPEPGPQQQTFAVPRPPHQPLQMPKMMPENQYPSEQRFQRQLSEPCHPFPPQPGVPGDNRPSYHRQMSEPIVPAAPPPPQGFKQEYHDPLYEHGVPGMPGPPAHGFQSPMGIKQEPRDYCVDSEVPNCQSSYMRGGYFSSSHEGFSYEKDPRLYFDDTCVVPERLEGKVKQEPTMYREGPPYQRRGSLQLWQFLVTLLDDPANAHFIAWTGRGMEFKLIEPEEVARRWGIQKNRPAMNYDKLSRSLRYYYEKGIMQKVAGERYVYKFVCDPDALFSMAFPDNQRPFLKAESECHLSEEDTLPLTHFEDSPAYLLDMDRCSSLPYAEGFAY
Chain of ETV1 (P50549 whole entry): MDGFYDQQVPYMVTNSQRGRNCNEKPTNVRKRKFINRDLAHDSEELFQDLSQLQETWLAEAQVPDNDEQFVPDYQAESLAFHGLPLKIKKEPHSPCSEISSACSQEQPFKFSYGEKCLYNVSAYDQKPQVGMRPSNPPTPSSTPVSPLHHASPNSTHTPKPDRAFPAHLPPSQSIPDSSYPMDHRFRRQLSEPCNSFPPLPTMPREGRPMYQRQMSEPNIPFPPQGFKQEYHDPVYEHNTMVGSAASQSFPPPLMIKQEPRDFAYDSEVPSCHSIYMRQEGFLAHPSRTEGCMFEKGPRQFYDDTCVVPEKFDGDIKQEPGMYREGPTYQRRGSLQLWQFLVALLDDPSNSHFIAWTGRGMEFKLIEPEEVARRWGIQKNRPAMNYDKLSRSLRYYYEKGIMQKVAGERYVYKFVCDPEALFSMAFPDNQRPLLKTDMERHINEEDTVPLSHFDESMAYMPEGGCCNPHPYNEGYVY
Chain of CRX (O43186 whole entry): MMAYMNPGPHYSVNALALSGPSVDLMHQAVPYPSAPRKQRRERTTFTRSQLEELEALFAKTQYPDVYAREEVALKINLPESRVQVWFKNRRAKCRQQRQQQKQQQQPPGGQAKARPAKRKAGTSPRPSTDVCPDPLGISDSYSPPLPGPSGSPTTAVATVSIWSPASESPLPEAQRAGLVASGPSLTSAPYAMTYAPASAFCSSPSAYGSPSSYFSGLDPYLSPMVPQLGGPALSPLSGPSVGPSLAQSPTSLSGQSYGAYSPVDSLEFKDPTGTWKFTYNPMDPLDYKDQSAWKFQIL
Chain of ELF4 (Q99607 whole entry): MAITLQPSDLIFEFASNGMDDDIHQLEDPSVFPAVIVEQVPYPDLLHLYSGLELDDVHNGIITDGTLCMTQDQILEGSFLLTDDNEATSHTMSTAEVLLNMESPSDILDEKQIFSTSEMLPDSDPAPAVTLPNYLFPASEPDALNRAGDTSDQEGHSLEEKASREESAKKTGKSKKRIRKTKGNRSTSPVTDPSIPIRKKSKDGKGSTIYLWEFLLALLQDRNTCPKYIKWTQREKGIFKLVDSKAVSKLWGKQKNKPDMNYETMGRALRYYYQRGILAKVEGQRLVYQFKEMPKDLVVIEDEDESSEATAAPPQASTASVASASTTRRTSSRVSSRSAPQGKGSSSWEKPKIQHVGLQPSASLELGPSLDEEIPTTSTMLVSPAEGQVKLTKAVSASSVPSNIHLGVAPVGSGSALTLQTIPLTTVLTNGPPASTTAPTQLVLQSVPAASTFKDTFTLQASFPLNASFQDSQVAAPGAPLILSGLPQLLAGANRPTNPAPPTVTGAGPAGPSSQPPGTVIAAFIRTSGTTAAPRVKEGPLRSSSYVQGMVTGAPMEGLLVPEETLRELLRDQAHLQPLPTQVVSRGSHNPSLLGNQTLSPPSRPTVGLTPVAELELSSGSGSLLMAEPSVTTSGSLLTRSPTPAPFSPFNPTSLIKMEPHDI
Chain of HSF1 (Q00613 whole entry): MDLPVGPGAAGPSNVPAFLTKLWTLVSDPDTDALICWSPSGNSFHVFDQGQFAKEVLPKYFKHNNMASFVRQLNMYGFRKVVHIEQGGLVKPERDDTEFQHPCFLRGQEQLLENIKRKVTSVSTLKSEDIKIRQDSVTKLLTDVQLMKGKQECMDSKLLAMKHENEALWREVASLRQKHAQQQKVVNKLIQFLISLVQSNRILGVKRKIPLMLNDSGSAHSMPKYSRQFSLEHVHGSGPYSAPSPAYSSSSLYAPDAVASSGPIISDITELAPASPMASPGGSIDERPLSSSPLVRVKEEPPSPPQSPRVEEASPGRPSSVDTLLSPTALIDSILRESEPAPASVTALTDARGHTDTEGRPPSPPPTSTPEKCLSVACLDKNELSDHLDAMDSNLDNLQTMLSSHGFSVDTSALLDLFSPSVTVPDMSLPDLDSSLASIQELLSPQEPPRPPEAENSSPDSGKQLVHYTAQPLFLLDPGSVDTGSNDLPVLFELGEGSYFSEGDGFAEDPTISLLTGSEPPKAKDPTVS

Question: CCACTT was tested. Which binding signal [1] did it give?
Answer: The binding signal was 2.3 fold enrichment (6-mer frequency, TF over GST control).

Question: What about the binding signal [2] of the same sequence?
Answer: Its binding signal is 1.99 fold enrichment (6-mer frequency, TF over GST control).

Question: What about the binding signal [3] of the same sequence?
Answer: Its binding signal is 1.25 fold enrichment (6-mer frequency, TF over GST control).

Question: And the binding signal [4]?
Answer: Its binding signal is 1.63 fold enrichment (6-mer frequency, TF over GST control).

Question: What about the binding signal [5] of the same sequence?
Answer: Its binding signal is 1.98 fold enrichment (6-mer frequency, TF over GST control).

Question: What about the binding signal [6] of the same sequence?
Answer: Its binding signal is 1.77 fold enrichment (6-mer frequency, TF over GST control).

Question: And the binding signal [7]?
Answer: The binding signal was 1.91 fold enrichment (6-mer frequency, TF over GST control).

Question: What about the binding signal [8] of the same sequence?
Answer: Its binding signal is 1.59 fold enrichment (6-mer frequency, TF over GST control).

Question: What about the binding signal [9] of the same sequence?
Answer: The binding signal was 1.36 fold enrichment (6-mer frequency, TF over GST control).

Question: What about the binding signal [10] of the same sequence?
Answer: Its binding signal is 1.95 fold enrichment (6-mer frequency, TF over GST control).

Question: And the binding signal [11]?
Answer: The binding signal was 1.9 fold enrichment (6-mer frequency, TF over GST control).

Question: What about the binding signal [12] of the same sequence?
Answer: The binding signal was 1.79 fold enrichment (6-mer frequency, TF over GST control).

Question: And the binding signal [13]?
Answer: Its binding signal is 1.84 fold enrichment (6-mer frequency, TF over GST control).

Question: What about the binding signal [14] of the same sequence?
Answer: The binding signal was 1.69 fold enrichment (6-mer frequency, TF over GST control).

Question: What about the binding signal [15] of the same sequence?
Answer: The binding signal was 1.78 fold enrichment (6-mer frequency, TF over GST control).

Question: What about the binding signal [16] of the same sequence?
Answer: The binding signal was 1.89 fold enrichment (6-mer frequency, TF over GST control).

Question: And the binding signal [17]?
Answer: Its binding signal is 1.97 fold enrichment (6-mer frequency, TF over GST control).

Question: And the binding signal [18]?
Answer: The binding signal was 1.85 fold enrichment (6-mer frequency, TF over GST control).

From paper PMC7862700, “An all-to-all approach to the identification of sequence-specific readers for epigenetic DNA modifications on cytosine”
